“And” between values parts separate entries of the source, which are not always exact repeats. Identical values can stand only once. Values without a mark were called inactive. The source made the active and inactive calls.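 The calls were made as follows: active = thallium flux through the channel raised or lowered by more than 3 SD from vehicle-only wells, actives on both sides; inactive = the rest.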
Tests used:
Test in all cases: modulators of BK channel variants, profiling panel, selectivity assay, cell-based, U2OS BacMam, thallium flux, beta subunits (AID 1259406);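 also: initial slope of Thallos dye fluorescence rise after thallium is added; log ratio against the mean of 0.3% DMSO vehicle wells on the same plate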
[1] = system: F380Y/beta2Delta; settings: at 30 µM
[2] = system: F380Y/beta4; settings: at 30 µM
[3] = biological target: Calcium-activated potassium channel subunit alpha-1 (Homo sapiens) + Leucine-rich repeat-containing protein 26 (Homo sapiens) (UniProt Q12791+Q2I0M4); settings: F380Y/Slo1WT/gamma1, at 30 µM
Chain of Calcium-activated potassium channel subunit alpha-1 (Homo sapiens) + Leucine-rich repeat-containing protein 26 (Homo sapiens) (Q2I0M4 whole entry, looked up, one chain of several): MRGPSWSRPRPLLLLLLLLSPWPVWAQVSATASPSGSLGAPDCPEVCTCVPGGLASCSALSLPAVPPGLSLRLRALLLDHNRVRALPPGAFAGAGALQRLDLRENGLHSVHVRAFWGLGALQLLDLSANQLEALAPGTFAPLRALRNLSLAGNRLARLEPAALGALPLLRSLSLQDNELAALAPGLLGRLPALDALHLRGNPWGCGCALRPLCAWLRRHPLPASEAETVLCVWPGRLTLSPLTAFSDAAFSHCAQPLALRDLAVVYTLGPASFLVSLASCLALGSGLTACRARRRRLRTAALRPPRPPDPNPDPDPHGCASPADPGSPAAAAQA

[4] = system: R275C; settings: at 30 µM
[5] = system: R275C/beta1; settings: at 30 µM
[6] = system: R275C/beta2Delta; settings: at 30 µM
[7] = system: R275C/beta4; settings: at 30 µM
[8] = system: R275C/Slo1WT/beta2; settings: at 30 µM

SMILES	log fold change Tl+ flux [1]	log fold change Tl+ flux [2]	log fold change Tl+ flux [3]	log fold change Tl+ flux [4]	log fold change Tl+ flux [5]	log fold change Tl+ flux [6]	log fold change Tl+ flux [7]	log fold change Tl+ flux [8]
CC(C)(C#N)c1cc(Cn2cncn2)cc(C(C)(C)C#N)c1	0.0269	-0.0138	0.043	-0.0232	0.00836	0.00182	-0.00704	-0.000892
C#C[C@]1(O)CC[C@H]2[C@@H]3CCc4cc(OC)ccc4[C@H]3CC[C@@]21C	-0.0353	0.0115	-0.0403	-0.0453	0.019	-0.00738	0.00852	-0.04
C[C@H](NC(CCc1ccccc1)C(=O)O)C(=O)N1CCC[C@H]1C(=O)O (stereo not given in full)	0.0235	0.0162	-0.0317	-0.0419	0.0208	0.0297	0.0258	0.0874 (active)
Cn1nnc2c(C(N)=O)ncn2c1=O	-0.0261	-0.0309	0.0144	-0.00524	-0.0169	0.0357	-0.0137	0.06
COCc1c(C(C)C)nc(C(C)C)c(/C=C/[C@@H](O)C[C@@H](O)CC(=O)O)c1-c1ccc(F)cc1	0.143 (active)	0.268 (active)	0.103 (active)	0.0107	0.391 (active)	0.192 (active)	0.207 (active)	0.0728
CCc1nn(CCCN2CCN(c3cccc(Cl)c3)CC2)c(=O)n1CCOc1ccccc1	-0.507 (active)	-0.446 (active)	0.00963	-0.055	0.378 (active)	0.156 (active)	0.207 (active)	-0.00757
CC(C)(C(=O)c1cccnc1)c1cccnc1	-0.0492	-0.00737	-0.0176	-0.0634	0.0377	-0.0241	0.0328	0.0667
C[C@]12C[C@H](O)[C@H]3[C@@H](CCC4=CC(=O)CC[C@@]43C)[C@@H]1CC[C@@H]2C(=O)CO	-0.00742	0.0166	0.0373	-0.04	0.00127	0.0285	0.0631	0.00421
COC(=O)C1=C(C)NC(C)=C(C(=O)OC(C)C)C1c1cccc2nonc12 (stereo not given)	-0.0966	-0.107 (active)	0.00177	-0.0742	-0.015	-0.0967	-0.00531	-0.0356
CCCN[C@H]1CCc2nc(N)sc2C1	0.0149 and -0.064	0.049	-0.0398 and 0.00679	-0.0132 and -0.0398	-0.0125 and -0.021	-0.0052 and -0.0245	0.000139	0.0182
CCOc1cc(N)c(Cl)cc1C(=O)NCC1CN(Cc2ccc(F)cc2)CCO1 (stereo not given)	0.0207	-0.0442	0.0207	-0.0128	0.0447	0.108 (active)	0.0132	0.00286
Cc1[nH]cnc1CN1CCc2c(c3ccccc3n2C)C1=O	-0.0209	-0.0392	0.00572	-0.066	0.0308	-0.0141	0.0279	0.0535
CN1CCC(=C2c3ccccc3CC(=O)c3sccc32)CC1	0.00285	0.0281	0.0191	-0.082	0.0422	0.0873	0.0237	0.0313
CC(C)NCC(O)COc1ccc(CCOCC2CC2)cc1 (stereo not given)	0.0281	0.0205	-0.00804	0.0179	0.00923	-0.0652	-0.0167	-0.00955
Nc1nc2c(ncn2COC(CO)CO)c(=O)[nH]1	0.0461	0.0377	-0.00437	0.0708	-0.0192	0.0472	-0.0224	-0.00303
Cc1cccc(C)c1OCC(C)N (stereo not given)	0.00522	0.033	0.0106	0.0441	0.0258	0.00537	0.0107	0.0729
CC[N+](C)(CC)CCOC(=O)C(O)(c1ccccc1)C1CCCCC1 (stereo not given)	-0.0141	-0.0257	0.0349	-0.0159	-0.00643	0.0312	0.0157	0.0812 (active)
O=C(NCCN1CCOCC1)c1ccc(Cl)cc1	-0.0313	-0.0725	-0.000886	-0.0119	-0.015	-0.0276	-0.0049	-0.0216
CN(C)CC[C@@H](c1ccc(Br)cc1)c1ccccn1	-0.012	0.0692	0.0361	-0.0783	0.0411	0.0403	0.00601	0.00129
CC(C)(C)NC(=O)[C@H]1CC[C@H]2[C@@H]3CC[C@H]4NC(=O)C=C[C@]4(C)[C@H]3CC[C@]12C	0.0468	0.00105	-0.00445	-0.0443	-0.0219	0.0533	0.00132	-0.0253
CCOC(=O)O[C@]1(C(=O)OCCl)CC[C@H]2[C@@H]3CCC4=CC(=O)C=C[C@]4(C)[C@H]3[C@@H](O)C[C@@]21C	-0.0465	0.0515	0.0345	-0.0297	0.0209	0.00232	0.00823	0.00305
CN1CCN(C2=Nc3cc(F)ccc3Cc3ccccc32)CC1	0.0383	0.075	-0.0172	-0.0264	0.0276	0.0198	0.0369	0.0225
COc1ccc(C2CNC(=O)C2)cc1OC1CCCC1 (stereo not given)	-0.0248	-0.115 (active)	-0.000443	0.0314	0.031	-0.00816	0.0303	0.00671
COC(=O)C1=C(C)NC(C)=C(C(=O)O[C@@H]2CCCN(Cc3ccccc3)C2)[C@@H]1c1cccc([N+](=O)[O-])c1	-0.042	-0.0532	-0.0108	-0.0526	0.192 (active)	0.191 (active)	-0.0168	-0.0109
Nc1ccn([C@H]2CC[C@@H](CO)O2)c(=O)n1	-0.0145	0.0289	0.0157	-0.0969	-0.00164	-0.00877	0.00428	0.0272
OCc1cccnc1	0.033	0.017	-0.0204	-0.0301	-0.00726	-0.015	-0.00528	0.0162
CCCc1nc(C)c2c(=O)[nH]c(-c3cc(S(=O)(=O)N4CCN(CC)CC4)ccc3OCC)nn12	0.0398	0.0304	0.0127	-0.0462	0.019	0.017	-0.00355	0.00306
O=C1c2cccc3c2[C@H](CCC3)CN1[C@@H]1CN2CCC1CC2	0.0262	0.0479	0.0044	-0.0177	-0.00783	0.00552	-0.0169	-0.0269
CC(=O)Oc1ccccc1C(=O)Nc1ncc([N+](=O)[O-])s1	-0.0604	-0.0482	0.139 (active)	-0.00393	0.0452	0.237 (active)	0.0513	0.00625
CC(c1cc2ccccc2s1)N(O)C(N)=O (stereo not given)	0.0219	0.0185	0.0287	0.00217	0.0284	0.0541	-0.0188	0.0381
